Test results published in the supplement of paper PMC10849652.
Of roughly 7,900 targets only a part is listed; those with a hit were picked by preference. About 0.6% of all pairs of compound and target were hits.

What follows are targets tested with CC(C)(C)Cn1c(N)nc2ccc(-c3[nH]c(C(C)(C)C)nc3-c3ccc(F)cc3)nc21 [ralimetinib] (assay: log2 fold change, soluble protein after heating vs DMSO (PISA); higher = thermal stabilisation; K562 cells, 10 uM, 30 min; active = over 0.2 and 3.5 SD of the protein, either way, in both replicates (recomputed)).
How it was run: (§1)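 Values are thermal stability changes relative to control samples and are taken from duplicates. They are stated as log2 fold changes. Before quantification by TMTpro 16plex LC-MS/MS with equalised channel sums, K562 cells at 2×10^6 cells/mL were treated with 10 μM compound for 30 min, heated in aliquots for 3 min across 48°C-58°C, pooled, extracted in PBS with 0.5% NP-40 at 4°C, and centrifuged at 21,000xg for 90 min to give the soluble supernatant.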

Sequence of UniProt O75116 (O75116 whole entry, looked up): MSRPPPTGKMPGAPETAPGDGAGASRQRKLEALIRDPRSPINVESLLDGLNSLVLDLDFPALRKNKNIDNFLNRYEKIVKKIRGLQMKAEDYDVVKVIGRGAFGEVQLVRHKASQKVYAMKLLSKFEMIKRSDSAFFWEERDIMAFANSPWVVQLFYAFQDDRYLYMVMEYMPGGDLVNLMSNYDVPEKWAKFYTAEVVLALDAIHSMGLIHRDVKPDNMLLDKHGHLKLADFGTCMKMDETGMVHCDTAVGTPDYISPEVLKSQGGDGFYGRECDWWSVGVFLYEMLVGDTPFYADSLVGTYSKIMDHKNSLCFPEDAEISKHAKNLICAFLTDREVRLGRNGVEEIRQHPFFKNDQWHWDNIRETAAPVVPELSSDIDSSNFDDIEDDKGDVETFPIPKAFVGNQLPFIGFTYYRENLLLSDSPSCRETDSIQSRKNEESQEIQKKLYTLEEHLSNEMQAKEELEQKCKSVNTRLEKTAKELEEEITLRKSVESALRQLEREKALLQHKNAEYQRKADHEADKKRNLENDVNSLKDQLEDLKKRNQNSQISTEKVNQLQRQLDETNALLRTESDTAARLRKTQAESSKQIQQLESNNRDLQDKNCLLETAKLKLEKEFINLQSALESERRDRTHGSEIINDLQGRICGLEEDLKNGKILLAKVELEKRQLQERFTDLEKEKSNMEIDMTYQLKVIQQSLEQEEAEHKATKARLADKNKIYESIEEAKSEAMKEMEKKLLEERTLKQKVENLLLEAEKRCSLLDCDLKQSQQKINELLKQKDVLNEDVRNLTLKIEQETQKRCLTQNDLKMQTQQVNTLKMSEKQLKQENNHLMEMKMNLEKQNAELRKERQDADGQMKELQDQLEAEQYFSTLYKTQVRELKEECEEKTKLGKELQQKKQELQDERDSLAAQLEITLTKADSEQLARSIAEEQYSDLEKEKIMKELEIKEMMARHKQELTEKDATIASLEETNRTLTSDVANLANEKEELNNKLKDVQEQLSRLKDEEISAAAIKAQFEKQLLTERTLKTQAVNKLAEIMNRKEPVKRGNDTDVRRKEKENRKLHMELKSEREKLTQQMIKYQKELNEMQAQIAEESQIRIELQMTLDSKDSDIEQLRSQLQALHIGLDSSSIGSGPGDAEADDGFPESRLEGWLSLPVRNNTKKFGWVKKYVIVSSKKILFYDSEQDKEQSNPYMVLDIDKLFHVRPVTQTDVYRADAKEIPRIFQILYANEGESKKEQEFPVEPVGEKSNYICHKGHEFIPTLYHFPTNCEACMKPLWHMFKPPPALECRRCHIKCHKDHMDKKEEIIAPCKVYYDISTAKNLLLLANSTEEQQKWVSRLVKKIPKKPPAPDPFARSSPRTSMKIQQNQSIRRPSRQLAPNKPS
Sequence of UniProt Q5T8P6 (Q5T8P6 whole entry, looked up): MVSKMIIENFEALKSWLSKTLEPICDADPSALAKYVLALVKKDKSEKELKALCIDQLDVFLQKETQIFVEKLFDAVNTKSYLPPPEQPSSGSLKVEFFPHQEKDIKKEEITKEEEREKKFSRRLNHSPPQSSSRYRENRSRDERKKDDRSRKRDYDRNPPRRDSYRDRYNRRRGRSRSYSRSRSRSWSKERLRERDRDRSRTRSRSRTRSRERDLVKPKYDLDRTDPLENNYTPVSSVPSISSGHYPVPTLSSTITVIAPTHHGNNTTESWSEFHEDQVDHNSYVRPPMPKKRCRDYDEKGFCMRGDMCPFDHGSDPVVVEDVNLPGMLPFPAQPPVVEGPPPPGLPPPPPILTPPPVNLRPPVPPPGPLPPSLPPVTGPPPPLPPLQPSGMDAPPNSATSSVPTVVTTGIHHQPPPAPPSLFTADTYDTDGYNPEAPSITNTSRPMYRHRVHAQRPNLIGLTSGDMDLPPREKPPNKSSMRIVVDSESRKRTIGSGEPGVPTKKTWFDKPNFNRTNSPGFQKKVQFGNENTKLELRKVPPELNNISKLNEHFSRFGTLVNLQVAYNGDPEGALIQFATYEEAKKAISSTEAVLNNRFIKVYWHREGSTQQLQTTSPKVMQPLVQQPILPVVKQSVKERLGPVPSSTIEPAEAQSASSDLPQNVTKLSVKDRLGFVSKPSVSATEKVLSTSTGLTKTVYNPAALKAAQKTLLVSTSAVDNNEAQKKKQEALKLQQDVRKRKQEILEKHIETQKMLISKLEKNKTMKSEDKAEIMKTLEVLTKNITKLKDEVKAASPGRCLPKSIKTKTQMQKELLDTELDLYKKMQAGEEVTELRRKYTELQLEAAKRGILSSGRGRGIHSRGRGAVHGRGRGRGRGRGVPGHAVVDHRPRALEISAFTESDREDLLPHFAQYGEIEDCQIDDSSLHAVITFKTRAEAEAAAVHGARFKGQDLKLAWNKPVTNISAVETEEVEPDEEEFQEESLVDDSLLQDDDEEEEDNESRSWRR
Sequence of UniProt Q8N5L8 (Q8N5L8 whole entry, looked up): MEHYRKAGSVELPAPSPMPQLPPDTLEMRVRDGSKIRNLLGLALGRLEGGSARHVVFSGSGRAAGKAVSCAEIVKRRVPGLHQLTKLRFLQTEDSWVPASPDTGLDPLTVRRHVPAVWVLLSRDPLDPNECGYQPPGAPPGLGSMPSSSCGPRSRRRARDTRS
Sequence of UniProt Q86TU7 (Q86TU7 whole entry, looked up): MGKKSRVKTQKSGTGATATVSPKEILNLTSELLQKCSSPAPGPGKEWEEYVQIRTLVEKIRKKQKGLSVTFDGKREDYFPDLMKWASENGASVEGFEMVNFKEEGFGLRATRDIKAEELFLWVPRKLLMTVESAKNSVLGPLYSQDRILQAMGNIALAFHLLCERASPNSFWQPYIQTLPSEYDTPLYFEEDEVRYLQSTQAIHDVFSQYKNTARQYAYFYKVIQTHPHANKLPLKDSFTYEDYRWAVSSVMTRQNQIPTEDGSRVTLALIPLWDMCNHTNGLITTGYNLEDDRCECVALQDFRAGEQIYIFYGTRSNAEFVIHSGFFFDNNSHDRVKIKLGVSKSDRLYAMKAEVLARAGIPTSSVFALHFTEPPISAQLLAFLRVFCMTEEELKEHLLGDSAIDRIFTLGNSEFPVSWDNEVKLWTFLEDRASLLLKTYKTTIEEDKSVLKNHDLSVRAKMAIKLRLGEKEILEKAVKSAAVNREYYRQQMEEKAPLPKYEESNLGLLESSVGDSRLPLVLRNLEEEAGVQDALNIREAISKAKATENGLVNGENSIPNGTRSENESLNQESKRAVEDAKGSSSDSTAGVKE
Sequence of UniProt Q8WXD2 (Q8WXD2 whole entry, looked up): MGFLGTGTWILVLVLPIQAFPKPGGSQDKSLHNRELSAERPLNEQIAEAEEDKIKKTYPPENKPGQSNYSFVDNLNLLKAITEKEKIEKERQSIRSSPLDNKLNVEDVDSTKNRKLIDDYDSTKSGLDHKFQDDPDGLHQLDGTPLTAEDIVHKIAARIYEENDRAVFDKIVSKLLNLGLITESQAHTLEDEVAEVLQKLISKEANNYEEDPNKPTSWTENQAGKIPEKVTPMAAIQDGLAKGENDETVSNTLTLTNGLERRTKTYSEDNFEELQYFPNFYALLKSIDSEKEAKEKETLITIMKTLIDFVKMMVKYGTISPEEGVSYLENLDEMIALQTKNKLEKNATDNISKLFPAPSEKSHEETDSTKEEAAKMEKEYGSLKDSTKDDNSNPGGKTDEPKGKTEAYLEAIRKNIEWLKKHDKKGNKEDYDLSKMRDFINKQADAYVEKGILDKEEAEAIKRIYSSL
Sequence of UniProt Q8N0T1 (Q8N0T1 whole entry, looked up): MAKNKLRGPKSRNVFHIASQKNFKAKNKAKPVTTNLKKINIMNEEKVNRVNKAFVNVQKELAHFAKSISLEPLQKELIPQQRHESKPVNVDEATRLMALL
Sequence of UniProt Q9H4A4 (Q9H4A4 whole entry, looked up): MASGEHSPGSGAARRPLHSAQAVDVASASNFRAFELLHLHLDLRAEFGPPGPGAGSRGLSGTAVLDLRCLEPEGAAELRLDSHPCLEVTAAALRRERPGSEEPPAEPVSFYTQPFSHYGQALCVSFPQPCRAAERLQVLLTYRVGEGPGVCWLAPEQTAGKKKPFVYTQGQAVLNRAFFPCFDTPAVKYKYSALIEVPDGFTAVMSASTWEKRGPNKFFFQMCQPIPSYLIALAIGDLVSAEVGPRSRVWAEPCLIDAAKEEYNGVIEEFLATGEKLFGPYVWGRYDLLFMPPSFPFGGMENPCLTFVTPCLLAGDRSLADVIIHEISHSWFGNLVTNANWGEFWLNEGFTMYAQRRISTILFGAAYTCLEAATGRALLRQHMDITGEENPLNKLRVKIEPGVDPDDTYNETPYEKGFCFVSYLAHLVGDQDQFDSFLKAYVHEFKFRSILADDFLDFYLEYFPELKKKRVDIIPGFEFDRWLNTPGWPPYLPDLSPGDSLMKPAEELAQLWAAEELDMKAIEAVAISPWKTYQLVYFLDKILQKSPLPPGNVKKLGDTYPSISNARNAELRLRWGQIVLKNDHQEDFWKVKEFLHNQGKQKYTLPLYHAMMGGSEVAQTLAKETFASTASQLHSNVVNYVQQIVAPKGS
Sequence of UniProt P51151 (P51151 whole entry, looked up): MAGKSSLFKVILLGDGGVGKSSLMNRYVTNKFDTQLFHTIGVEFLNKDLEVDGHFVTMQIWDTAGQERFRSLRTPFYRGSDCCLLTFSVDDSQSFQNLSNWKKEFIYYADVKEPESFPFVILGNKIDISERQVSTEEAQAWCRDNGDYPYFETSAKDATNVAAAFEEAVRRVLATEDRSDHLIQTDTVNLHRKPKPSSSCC
Sequence of UniProt Q9NQG5 (Q9NQG5 whole entry, looked up): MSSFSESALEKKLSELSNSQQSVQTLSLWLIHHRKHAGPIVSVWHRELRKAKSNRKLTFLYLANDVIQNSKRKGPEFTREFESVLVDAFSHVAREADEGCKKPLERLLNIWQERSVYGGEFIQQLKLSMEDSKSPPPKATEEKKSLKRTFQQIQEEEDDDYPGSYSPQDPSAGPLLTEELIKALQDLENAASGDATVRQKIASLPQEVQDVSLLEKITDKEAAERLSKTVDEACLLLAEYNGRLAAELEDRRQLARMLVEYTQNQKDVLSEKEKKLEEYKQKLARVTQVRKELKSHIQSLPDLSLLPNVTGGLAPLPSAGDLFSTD

log2 fold change, inactive:
RPS20 isoform 2 (UniProt P60866) 0.041, RAC1 (UniProt P63000) -0.01, SEC16A isoform 5 (UniProt O15027) 0.172, RPRD1B (UniProt Q9NQG5) 0, ROCK2 (UniProt O75116) 0.032, RALY (UniProt Q9UKM9) -0.029, SETD3 (UniProt Q86TU7) -0.041, RBIS (UniProt Q8N0T1) -0.021, RBM26 isoform 2 (UniProt Q5T8P6) -0.021

Each target was assayed with CC(C)(O)CC(=O)NCCn1ccc2ncnc(Nc3ccc(Oc4cccc(C(F)(F)F)c4)c(Cl)c3)c21 in the same assay as above.
How it was run: as §1

log2 fold change, inactive:
RPS12 (UniProt P25398) 0.003, RUNX1 isoform 8 (UniProt Q01196) -0.138, RAB9A (UniProt P51151) -0.014, RPS9 (UniProt P46781) 0.047, SCG3 (UniProt Q8WXD2) 0.039, RNPEP (UniProt Q9H4A4) -0.055, SCCPDH (UniProt Q8NBX0) 0.156, RABGGTA (UniProt Q92696) -0.021, RRAGB (UniProt Q5VZM2) -0.012, RPS21 (UniProt P63220) 0.069, RPP25L (UniProt Q8N5L8) -0.015, SCAF11 (UniProt Q99590) -0.084, RGS10 (UniProt O43665) -0.025, RPL38 (UniProt P63173) 0.113
